SARS PLP yeast – inhibitors of SARS-CoV papain-like protease in yeast; S. cerevisiae expressing SARS-CoV PLpro, growth rescue; Potency, µM (highest dose often 32.9 µM), inactives show at the top dose activity, positive = growth rescue, hits mostly activators; 330,000 tested, 0.19% active; calls by dose curve; also: 0% is about no effect; nearly all actives have a fitted effect of over 55% in size
Sm TGR inh – blocks Schistosoma mansoni thioredoxin glutathione reductase; AID 485364; 360,000 tested, 3% active; purified TGR, DTNB reduction, TNB absorbance 405 nm; Q962Y6; Potency, µM (doses to about 114 µM), for inactives: at the highest dose activity change, negative = inhibition, hits mostly inhibitors; active = well fitted inhibition curve with a large enough effect; inconclusive = small, poorly fitted or top-dose-only effect; inactive = no such curve, though single readings can be large or run the other way; also: % is scaled to controls: 0 for no effect and ±100 for the full control effect; nearly all actives have a fitted effect of over 60% in size
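Kinetic colorimetric format: TGR-catalysed, NADPH-driven DTNB reduction monitored via TNB absorbance. Enzyme dispensed at 20 nM; compound exposure 15 min at room temperature before reaction start.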
* hit, by the source's call; ? = inconclusive; . = no result shown. Shown are actives, neighbours in structure and some others; about 3% of the full set was active somewhere. Potency is read from the fitted curve at half-maximal effect.

SMILES	SARS PLP yeast	Sm TGR inh
O=C(CSc1nnc(-c2ccccc2)c(-c2ccccc2)n1)NC1CCCCC1	.	-13%
O=C(NC1CC(=O)N(c2ccccc2)C1)c1cc2ccccc2o1 (centres undefined)	.	8%
CCOc1ccc(-c2nnc(SCC(=O)Nc3cccc(Cl)c3C)o2)cc1	.	0%
CCOC(=O)C(NC(=O)CC(C)C)(Nc1sc(C)c(CC)c1C#N)C(F)(F)F (centres undefined)	-4%	-24%
Cc1nc(C)c(-c2ccc(SCC(=O)Nc3ccc(Cl)c(Cl)c3)nn2)s1	.	8%
CCCN1C(=O)/C(=c2\sc3nc(=O)c(Cc4ccc(C)cc4)nn3c2=O)c2ccccc21	2%	.
COc1ccc(NC(=O)CSc2nc3c(c(=O)[nH]2)CCC3)cc1	.	-5%
Cc1ccccc1-c1nc(CS(=O)(=O)CC(=O)N(C)C2CCCCC2)c(C)o1	-2%	8.9µM*
O=C(c1ccc2c(c1)OCO2)N1CCN(c2ccc(F)cc2)CC1	10%	2%
Cn1c(-n2cccc2)c(-c2c(-c3ccc(F)cc3)[nH]c3c2c(=O)[nH]c(=O)n3C)c(=O)[nH]c1=O	.	-4%
COc1cccc(CN2CCNC(=O)C2CC(=O)O)c1OC (centres undefined)	28%	40µM*
CC1CCCN(C(=O)CSc2c3c(nc4cc(Cl)ccc24)CCCC3)C1 (centres undefined)	.	-7%
CCOC(=O)c1cc(-c2ccc(F)cc2)n(CCC(=O)NC2CCCCC2)c1C	.	18%
Cn1cnc([N+](=O)[O-])c1Sc1ncn[nH]1	0%	2.8µM*
COc1ccc(S(=O)(=O)NCC(c2ccco2)N2CCOCC2)cc1OC (centres undefined)	.	-1%
CC1(OC(=O)C2CCCC2)C(=O)C=C2C=C3CCCCN3C=C2C1=O (centres undefined)	-6%	-32%
O=C(NC(=S)Nc1cccc2cc(O)ccc12)c1ccccc1Br	-4%	35µM*
Nc1c(C(=O)NCc2ccco2)c2nc3ccccc3nc2n1CCc1ccccc1	-16%	20µM*
Cc1cccc(N2CCC(N3CCN(C4CCCCC4)C(CCO)C3)CC2)c1C (centres undefined)	-2%	5µM*
Cc1ccc(/C=C/C(=O)OCn2nnc3ccccc3c2=O)o1	0%	0%
CC(C)c1ccc(Nc2nc3ccc(C(=O)c4ccccc4)cc3n3cnnc23)cc1	.	0%
Cc1ccc(CNC(=O)C(=O)NCC(c2cccnc2)N2CCN(c3ccccc3F)CC2)cc1 (centres undefined)	.	-6%
COc1ccccc1CCNC(=O)Cc1c(C)c2cc3c(C(C)(C)C)coc3c(C)c2oc1=O	.	-9%
CCC(O)(CC)C(=O)NN(C(=O)CCl)c1ccccc1	17%	22µM*
Cc1ccc(NC(=O)Nc2nnc(N(C)Cc3ccccc3)s2)cc1	.	5%
SMILES	SARS PLP yeast	Sm TGR inh
CC(=O)c1ccc(S(=O)(=O)N(C)C(C)CCc2ccco2)cc1 (centres undefined)	-1%	40µM*
Cc1oc(-c2ccccc2F)nc1CS(=O)(=O)CC(=O)N1CCCCCC1	0%	11µM*
c1ccc(C2c3[nH]c4ccccc4c3CCN2Cc2cccn2-c2ccccn2)nc1 (centres undefined)	0%	50µM*
Fc1ccccc1Cn1c(-c2ccccc2)nc2ccccc21	.	4%
C=C[C@]1(C)C=C2CCC3[C@](C)(CCC[C@@]3(C)C(=O)O)C2CC1 (some centres undefined)	3%	-3%
O=C(NC(=S)Nc1ccc(Cl)c(C(=O)O)c1)c1ccco1	-4%	45µM*
CCOc1ccc(NC(=O)CSc2ccc(-c3ccco3)nn2)cc1	-1%	?
Cc1nn(-c2ccccc2)c(OC(=O)c2ccccc2Br)c1S(=O)(=O)c1ccccc1	.	-15%
COc1ccc(C(C)=O)c(Oc2nc(CN3CCOCC3)nc3scc(-c4cccs4)c23)c1	4%	-16%
Cc1ccc(-n2nc3ccc(NC(=O)c4ccco4)cc3n2)cc1	-20%	-5%
N/C(=N/S(=O)(=O)c1ccccc1)c1cccc([N+](=O)[O-])c1	1%	?
COc1ccc(-c2nc3ccc(NS(C)(=O)=O)cc3o2)cc1	.	9%
CC(=O)c1ccc(NC(=O)CC2Sc3ccccc3NC2=O)cc1 (centres undefined)	.	8%
CC1=C(c2ccc(C)c(C)c2)S(=O)(=O)N(Cc2ccc(C(=O)NCc3ccc(C)cc3)cc2)C1=O	.	-1%
Cc1ccc(-c2cc(C(F)(F)F)c(C#N)c(=O)[nH]2)cc1	9%	-3%
Clc1ccc(OCc2nn3c(-c4ccco4)nnc3s2)cc1	-17%	32µM*
Cc1ccc(C(=O)c2ccc([N+](=O)[O-])cc2)cc1	12%	-4%
COc1cccc(NC(=O)CSc2ccc(-c3sc(C)nc3C)nn2)c1	6%	7%
Cn1c(SCC(=O)c2ccc3c(c2)NC(=O)CO3)nc2ccccc21	1%	.
O=C(O)/C=C\C(=O)NNC(=O)c1cc(-c2ccccc2)n[nH]1	-2%	22µM*
Cc1ccc(C(=O)O)cc1NC(=S)NC(=O)C(c1ccccc1)c1ccccc1	6%	56µM*
N#Cc1c(-c2ccco2)cc(-c2ccccc2)[nH]c1=O	1%	8.9µM*
Cc1cc(N2CCOCC2)ccc1/C=C\[N+](=O)[O-]	-82%	20µM*
Cc1cccc(NC(=O)CSc2nc(=O)n(Cc3ccncc3)c3c2CCC3)c1C	.	0%
O=C(CCNc1ccccc1)c1cccc([N+](=O)[O-])c1	-45%	0.45µM*
SMILES	SARS PLP yeast	Sm TGR inh
COc1cccc(-n2c(=O)c3c(C)c(C(=O)N(C)C)sc3n(Cc3ccc(F)cc3Cl)c2=O)c1	.	2%
COC(=O)[C@@H](N)Cc1ccc(O)c(O)c1	.	-34%
O=c1[nH]c2cc3c(cc2cc1CN(Cc1nnnn1CC1CCCO1)C1CCCC1)OCO3 (centres undefined)	12%	25µM*
COc1ccccc1-c1nn2c(-c3ccco3)nnc2s1	-9%	?
CCc1nnc(NC(=O)/C=C/c2ccco2)s1	1%	40µM*
O=C(O)c1ccccc1/C=N/NC(=O)c1cc(-c2ccco2)nc2ccccc12	-2%	3.2µM*
O=C(O)/C=C/C(=O)NNC(=O)c1cc(-c2ccccc2)n[nH]1	-5%	40µM*
Oc1cc(O)c2c(c1)O[C@H](c1ccc(O)c(O)c1)[C@H](O)C2	2%	?
COC(=O)[C@@H]1[C@@H](C(=O)OC)C2(c3ccccc3-c3ccccc32)N(c2ccc(Cl)cc2)N1C#N	-20%	2.8µM*
Nc1ccc2c(c1)OC1(CCCCC1)O2	1%	14µM*
Cn1cnc(S(=O)(=O)N2CCC(C(=O)Nc3ccc(F)cc3F)CC2)c1	.	2%
COc1cccc(CNC(=O)Nc2ccc3c(c2)N(C)C(=O)c2ccccc2S3)c1	.	-25%
O=C(CSc1ccc(-c2ccccc2)nn1)NC1CCCC1	12%	-24%
COc1ccc(-c2nc(CSCC(=O)N3CCC4(CC3)OCCO4)c(C)o2)cc1OC	1%	0%
CC(C)(C)C(=O)OCc1cc(=O)n2nc(C3CCCCC3)sc2n1	.	1%
CC(=O)c1ccc(Nc2ccc3cc(S(=O)(=O)N4CCCC4)ccc3n2)cc1	.	7%
O=C(O)/C=C\C(=O)Nc1ccccc1N1CCN(c2ccccc2)CC1	1%	11µM*
CCCCCOc1ccccc1CN1C(=O)C(=O)c2cc(C)ccc21	.	-17%

Assay outcomes deposited in PubChem by National Center for Advancing Translational Sciences (NCATS).
